Data taken from PubChem BioAssay AID504861 (Broad Institute, 2011).
Among all 1,200 compounds or so, about 290 (24%) were called active. Another 3% or so got no clear call; they are omitted. The list is a sample of the results. Measured potencies and affinities stand elsewhere. Values without a mark were called inactive.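 Rule for the calls: active = compounds lowering cell viability signal with fitted half-maximal concentration at most ten times their highest tested concentration; inconclusive = flat fit with 30 to 70% signal loss, or poor fit; inactive = the rest.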

Test: cytotoxicity in HEK293T cells – cell-based, CellTiter-Glo luminescence, cherry-picks, cytotoxicity control for LMP1 NF-kB inhibitor project, dose response (AID 504861)
Settings: HEK293T viability, CellTiter-Glo ATP luminescence, 48 h; series mostly up to 26 µM; activity change, negative = cytotoxicity: at the top concentration

Compared with `CCN(CC(=O)Nc1ccc(NC(C)=O)cc1)C(=O)c1cccnc1Sc1ccc(C)c(C)c1`, `Cc1ccc(-c2nc3cccnc3o2)cc1NC(=O)COc1ccc(C(C)(C)C)cc1` is lower in “activity change, negative = cytotoxicity” value: 3.97% for the first, -1.19% for the second.

Going from `Cc1ccccc1C(=O)NC(=S)Nc1ccc(N2CCN(C(=O)c3ccccc3)CC2)cc1` to `COc1ccc(NC(=O)c2ccc(-c3ccccc3)cc2)cc1S(=O)(=O)N1CCOCC1`, the “activity change, negative = cytotoxicity” value rises from -0.757% to 0.12%.

Compared with `Cc1ccc(CNC(=O)C(=O)NCC2OCCN2S(=O)(=O)c2ccc(Cl)cc2)cc1` (centres undefined), `Cc1ccc(-n2ccc(=O)c(C(=O)Nc3ccc(S(=O)(=O)N4CCOCC4)cc3)n2)cc1` is lower in “activity change, negative = cytotoxicity” value: 12.9% for the first, 0.296% for the second.

Compared with `CN1CCN(/N=C/c2ccc(N(c3ccccc3)c3ccccc3)cc2)CC1`, `O=c1c2cnn(-c3ccccc3)c2nc(-c2cccs2)n1-c1ccc(Br)cc1` is higher in “activity change, negative = cytotoxicity” value: -5.7% for the first, 1.27% for the second.

Going from `COc1cccc(/C=N/Nc2ncnc(N)c2[N+](=O)[O-])c1OC` to `O=[N+]([O-])c1ccc(O)c(/C=N/Nc2ncnc3c2cnn3-c2ccccc2)c1`, the “activity change, negative = cytotoxicity” value rises from 4.22% to 13%.

Going from `Cc1cc(C(=O)COc2cccnc2[N+](=O)[O-])c(C)n1-c1ccccc1F` to `Cc1cc(C(=O)CSc2nnc(-c3cccs3)o2)c(C)n1-c1ccccc1`, the “activity change, negative = cytotoxicity” value rises from -9.11% to 1.11%.

Going from `Cc1ccsc1-c1nc(CSCC(=O)N2CCN(c3ccccc3)CC2)c(C)o1` to `COc1ccc(N2CCN(CCNC(=O)CCCn3c(=O)[nH]c4cc(Cl)ccc4c3=O)CC2)cc1`, the “activity change, negative = cytotoxicity” value rises from -11.5% to 5.79%.

Going from `Oc1c(N=NC(=S)Nc2ccccc2F)c2ccccc2n1Cc1ccc(F)cc1` to `Oc1c(N=NC(=S)Nc2ccccc2F)c2ccccc2n1Cc1ccccc1`, the “activity change, negative = cytotoxicity” value rises from -7.28% to -0.998%.

Going from `COc1ccc(Cn2c(SCc3cc(C)ccc3C)nc3cc(OC)c(OC)cc3c2=N)cc1` to `COc1ccc(OC)c(NC(=O)COc2coc(CN3CCc4ccccc43)cc2=O)c1`, the “activity change, negative = cytotoxicity” value rises from 3.5% to 5.75%.

First: COc1ccc(-c2cn3nc4c(nc3n2)CCCC4)cc1
Second: COc1ccc(-c2cc(C(F)(F)F)n3nc(C(=O)N4CCOCC4)nc3n2)cc1
The “activity change, negative = cytotoxicity” value of the first is lower: 5.52% for the first, 15.6% for the second.

First: CCOC(=O)C1=C(C)NC(C)=C(C(=O)OCC)C1C(=O)OCC(=O)N(C)C1CCS(=O)(=O)C1 (centres undefined)
Second: CCOC(=O)c1sc(NC(=O)CNCc2ccccn2)c(C(=O)OCC)c1C
The “activity change, negative = cytotoxicity” value of the first is higher: 15.2% for the first, -5.06% for the second.

Going from `O=C(CCCN1C(=O)/C(=C/c2ccccc2Cl)SC1=S)NNC(=O)c1ccccc1Cl` to `O=C(O)CN1C(=O)/C(=C\c2ccccc2OCc2ccc(Cl)cc2Cl)SC1=S`, the “activity change, negative = cytotoxicity” value rises from 4.78% to 5.71%.

Going from `COc1cc(C(=S)N2CCOCC2)cc(OC)c1OC(=O)c1ccc(F)cc1` to `COc1ccc(C(=O)N2CC(=O)Nc3ccccc32)cc1S(=O)(=O)N1CCCC1`, the “activity change, negative = cytotoxicity” value rises from 2.77% to 17.4%.

First: CC(C)CCNC(=O)C1CCN(S(=O)(=O)c2ccc3c(c2)CC(C)N3C(=O)C2CC2)CC1 (centres undefined)
Second: CCOc1ccc(S(=O)(=O)N2CCC(C(=O)NCCc3ccc(S(N)(=O)=O)cc3)CC2)cc1
The “activity change, negative = cytotoxicity” value of the first is lower: -4.11% for the first, 9.59% for the second.

Going from `COc1ccc(OC)c(S(=O)(=O)NC(C)CCc2ccccc2)c1` (centres undefined) to `COc1ccc2oc(C(=O)NCCc3ccccc3)c(C)c2c1`, the “activity change, negative = cytotoxicity” value rises from -3.46% to -1.74%.

Going from `COc1ccc(C(=O)CSc2nnc(Cc3ccccc3)o2)cc1` to `COc1ccc(-c2nnc(NC(=O)c3ccc(S(=O)(=O)N4CCCc5ccccc54)cc3)o2)cc1`, the “activity change, negative = cytotoxicity” value rises from -0.444% to 4.47%.

Going from `CCc1ccc(C(=O)COC(=O)c2cccc(N3C(=O)c4c(C)nc5ccccc5c4C3=O)c2)cc1` to `CCOc1ccc(NC(=O)c2ccc(N3CC4CC(C3)c3cccc(=O)n3C4)c(NC(=O)c3cccnc3)c2)cc1` (centres undefined), the “activity change, negative = cytotoxicity” value falls from 17.6% to 10.1%.

First: CCOC(=O)Cc1csc(N/N=C\c2ccc(N(C)C)cc2)n1
Second: CCc1sc(C(=O)Nc2nc(-c3ccccn3)cs2)cc1C
The “activity change, negative = cytotoxicity” value of the first is higher: -1.39% for the first, -6.77% for the second.

Compared with `O=C(OCc1ccccc1F)c1cc2ccccc2cc1O`, `O=C(NCCOc1ccccc1)c1ccc2c(c1)OCO2` is lower in “activity change, negative = cytotoxicity” value: -1.01% for the first, -2.16% for the second.

Going from `Cc1cc(OCC(=O)Nc2cnn(CCCC(=O)O)c2)ccc1Cl` to `Cc1ccnc(NC(=O)c2sc3ccccc3c2Cl)c1`, the “activity change, negative = cytotoxicity” value falls from 13.2% to 6.79%.

Compared with `C=CCn1c(SCc2ccc3nonc3c2)nnc1-c1cccs1`, `COCCn1c(C)cc(C(=O)CSc2nnc3ccccn23)c1C` is lower in “activity change, negative = cytotoxicity” value: 1.17% for the first, -3.29% for the second.

Going from `Cc1ccc(S(=O)(=O)NC(CC(C)C)C(=O)NCC(c2ccco2)N2CCCCC2)cc1` (centres undefined) to `O=C(Cc1ccc(Cl)cc1)NCC(=O)N1CCCCC1`, the “activity change, negative = cytotoxicity” value rises from -0.283% to 6.35%.

Compared with `CCCCCn1c(N2CCOCC2)nc2c1c(=O)n(CC(N)=O)c(=O)n2C`, `Cc1sc2ncn(CC(=O)N3CCC(C(N)=O)CC3)c(=O)c2c1S(=O)(=O)N1CCOCC1` is higher in “activity change, negative = cytotoxicity” value: 8.7% for the first, 10.7% for the second.

Compared with `C(=Cc1nc2ccccc2o1)c1ccc2c(c1)OCO2`, `O=c1oc2ccccc2c(O)c1/C=N/c1ccccn1` is higher in “activity change, negative = cytotoxicity” value: 2.36% for the first, 10.1% for the second.

Compared with `Cc1cc(C)c(OCCn2ccnc2)c(C)c1`, `Cc1cccc(CNc2ncnc3ccc(-c4ccoc4)cc23)c1` is higher in “activity change, negative = cytotoxicity” value: -0.473% for the first, 4.7% for the second.

First: O=C1N[C@@H](Cc2c[nH]c3ccccc23)COC(=O)[C@H](Cc2ccc(F)cc2)C/C=C\C[C@H]1CC(=O)N(CCO)Cc1ccccc1
Second: Nc1ncnc2c1c(-c1ccc(Oc3ccccc3)cc1)cn2C1CCCC1
The “activity change, negative = cytotoxicity” value of the first is lower: -1.61% for the first, 3.2% for the second.

Going from `Cc1sc2ncnc(N3CCC(C(=O)Nc4ccccc4C(C)(C)C)CC3)c2c1C` to `Cc1ccc(C(=O)Nc2nnc(SCC(=O)N3CCCc4ccccc43)s2)cc1`, the “activity change, negative = cytotoxicity” value rises from -1.53% to 5.64%.

Going from `CC1(C)Cc2nc3sc4c(SCC(=O)O)ncnc4c3cc2CO1` to `Nc1ccc(CCNc2ncnc3c2ncn3[C@@H]2O[C@H](CO)[C@@H](O)[C@H]2O)cc1`, the “activity change, negative = cytotoxicity” value rises from 5.57% to 6.31%.

Compared with `CCOc1ccc(NC(=S)N=Nc2c(O)[nH]c3ccccc23)cc1`, `O=C(Nc1ccc2c(c1)C(=O)OC2)c1ccc(C(F)(F)F)cc1` is higher in “activity change, negative = cytotoxicity” value: -3.24% for the first, 0.862% for the second.

Compared with `CSc1oc(-c2ccc(F)cc2)nc1S(=O)(=O)c1ccc(F)cc1`, `Cc1ccc(S(=O)(=O)N2c3ccccc3-c3c(ssc3=S)C2(C)C)cc1` is lower in “activity change, negative = cytotoxicity” value: 5.8% for the first, -4.1% for the second.

Compared with `O=C(CN1C(=O)C2C3C=CC(C3)C2C1=O)NCCC1=CCCCC1` (centres undefined), `CCCCN1C2CCCC1CC(NC(=O)C1CCCCC1)C2` (centres undefined) is lower in “activity change, negative = cytotoxicity” value: 22% for the first, 7.49% for the second.

Going from `O=C(Nc1cc(C(F)(F)F)cc(C(F)(F)F)c1)Nc1cnn(-c2ccc([N+](=O)[O-])cc2)c1C(F)(F)F` to `Cc1cccc(S(=O)(=O)N2CCCc3ccccc32)c1`, the “activity change, negative = cytotoxicity” value rises from -0.689% to 0.425%.
